This is a sample that favours compounds with a hit; in the whole collection about 4.8% have one here.
TGFb SMAD3 inh – inhibitors of TGF-b signaling | AID 588855 | HepG2 CAGA-GFP TGF-b/SMAD3 reporter, GFP fluorescence, 18 h; TGF-beta stimulated, 500 pg/mL final | hit rate 1.2% among 410,000 | Potency, µM (top dose mostly 46.1 µM), without a hit: at the top dose activity, negative = inhibition, usual class: inhibitors; also: potency is read from the fitted curve at half-maximal effect; % is scaled to controls: 0 for no effect and ±100 for the full control effect; nearly all actives have a fitted effect of over 65% in size
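First, reporter cells (HEPG2 CAGA-GFP) rested 2 h at 37 degrees C. Next, compounds were pinned in and TGF-beta added to 500 pg/mL final. After 18 h, GFP was imaged per cell and summed per well.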
D3 ag – activates the human D3 dopamine receptor. hit rate 0.58% among 410,000. D3R DiscoveRx beta-arrestin cells, luminescence, 90 min. max activation, %; in the data active = max activation above about 30%; also: 0% is about no effect
Target sequence (P35462 whole entry, looked up): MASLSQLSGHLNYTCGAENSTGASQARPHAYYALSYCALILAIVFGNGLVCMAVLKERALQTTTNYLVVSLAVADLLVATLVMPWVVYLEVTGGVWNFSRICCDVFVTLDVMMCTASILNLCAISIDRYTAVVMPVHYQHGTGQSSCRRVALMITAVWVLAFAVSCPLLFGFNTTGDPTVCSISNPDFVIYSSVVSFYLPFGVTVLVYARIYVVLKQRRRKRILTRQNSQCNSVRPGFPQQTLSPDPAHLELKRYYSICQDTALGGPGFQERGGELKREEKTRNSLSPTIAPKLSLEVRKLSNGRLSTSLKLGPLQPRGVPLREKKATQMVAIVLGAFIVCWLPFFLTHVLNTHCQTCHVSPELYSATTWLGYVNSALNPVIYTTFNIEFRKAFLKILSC
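Agonist-mode cell screen: cells plated at 1500/well and incubated overnight at 37 °C, then exposed to library compounds for 90 min at 37 °C. Detection reagent was added for 30–60 min at room temperature, and luminescence was read.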
HepG2 viability – HepG2 cytotoxicity, counter-screen for TGF-b inhibitors; hit rate 0.76% among 410,000; HepG2 CAGA-GFP viability, ATP luminescence, 18 h; Potency, µM (doses to about 46.1 µM), for inactives: at the top dose activity change, negative = cytotoxicity, most hits filed as cytotoxic; also: potency is read from the fitted curve at half-maximal effect
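CellTiter-Glo luminescence gave cytotoxicity after 18 hours at 37 degrees C. The cells were HepG2 CAGA-GFP in 1% FBS DMEM, stimulated with 500 pg/mL TGF-beta after compound addition. %Activity was normalised to no-cell wells (complete cell-killing) and DMSO (no toxicity), and curves were fitted and classified.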
DRD3 antagonist – D3 dopamine receptor (human) antagonism; P35462; D3R cells, DiscoveRx beta-arrestin luminescence, antagonist mode; stronger effect = lower value; max response, negative = inhibition, %; hit rate 2.5% among 360,000; in the data active = max response below about -50%; inconclusive = no clear call, values can overlap the other calls; also: % is scaled to controls: 0 for no effect and ±100 for the full control effect
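Cells plated overnight at 1500 cells/well, then exposed to library compounds with dopamine controls for 90 minutes at 37 degrees C. DiscoveRx reagent added for 30–60 minutes at room temperature; luminescence read, quantitative HTS format.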
ATXN2 expr inh – inhibitors of ATXN2 expression | HEK-293 ATXN2-luciferase reporter, luminescence, 24 h | Potency, µM (top dose mostly 57 µM), inactives show at the highest dose activity change, negative = inhibition, most hits filed as inhibitors | hit rate 0.72% among 360,000; also: potency is read from the fitted curve at half-maximal effect; % is scaled to controls: 0 for no effect and ±100 for the full control effect; nearly all actives have a fitted effect of over 55% in size
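ATXN2-luciferase reporter cells (luciferase flanked by upstream and downstream ATXN2 gene portions) were treated 24 h at 37 °C with compounds at up to 57 uM. SteadyGlo luminescence gave expression; GF-AFC fluorescence gave viability.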
S2 tox – viability counter-screen for ATXN expression inhibitors. S2 cells (HEK-293 line with an ATXN2-luciferase reporter) viability, CellTiter-Fluor protease fluorescence, 24 h. Potency, µM (series often up to 56.7 µM), actives largely listed as cytotoxic. hit rate 0.49% among 400,000; also: potency is read from the fitted curve at half-maximal effect; nearly all actives have a fitted effect of over 40% in size
The depositor's hits bear a star; i = inactive; ? = inconclusive; · = not tested or not shown; ! = repeats disagree. Unless noted, calls follow the shape of the dose curve; as a rule, active = well fitted curve in the direction sought with a large enough effect; inconclusive = small, poorly fitted or top-dose-only effect, or another doubt; inactive = no such curve, though single readings can be large; an effect the other way counts as inactive or inconclusive.

SMILES	TGFb SMAD3 inh	D3 ag	HepG2 viability	DRD3 antagonist	ATXN2 expr inh	S2 tox
CCc1ccc(CNC(=O)c2ccc3c(Cl)c4c(nc3c2)CCCC4)cc1	0%	5	6%	·	1%	i
CSc1ncccc1C(=O)NCC1Cc2cc(-c3cnccn3)cc(Cl)c2O1 (configuration not stated)	·	·	·	·	·	i
CN(N=O)c1ccc(/C=C/c2ccccc2)cc1	-2%	·	-15%	·	·	·
Cc1ccc(C)c(N2CCN(S(=O)(=O)c3ccc4[nH]c5c(c4c3)CCCC5)CC2)c1	13µM*	4	-7%	·	-14%	i
OC(C#Cc1ccccn1)c1cccs1 (configuration not stated)	16µM*	-17	10µM*	-7	?	?
CCOC(=O)c1c(C)n(C)c2ccc(OCC(O)CN3CCCCCC3)cc12 (configuration not stated)	-16%	-9	-36%	?	-30%	18µM*
COC(=O)C1=C(C)N(Cc2ccccc2)C(=O)N[C@H]1c1ccc(Br)cc1	-1%	6	-6%	0	-23%	i
CCOC(=O)C(c1ccccc1)C(Nc1cc(C(F)(F)F)cc(C(F)(F)F)c1)c1ccccn1 (configuration not stated)	-17%	38*	12%	-17	-5%	i
CN1CCc2c(sc(NC(=O)Cc3ccc(F)cc3)c2C(N)=O)C1	19%	-3	-2%	-51*	·	i
CCc1nc2ccc(C(=O)Nc3ccc(Cl)c(Cl)c3)cn2c1N(C)Cc1ccc(OC)cc1	11µM*	5	-44%	7	?	·
O=C(O)c1cc(O)c2c(c1)[C@H]([C@H]1c3cc(C(=O)O)cc(O)c3C(=O)c3c(O[C@@H]4O[C@H](CO)[C@@H](O)[C@H](O)[C@H]4O)cccc31)c1cccc(O[C@@H]3O[C@H](CO)[C@@H](O)[C@H](O)[C@H]3O)c1C2=O	·	-8	·	·	·	·
O=S(=O)(/N=C/c1ccccc1O)c1cccs1	-6%	4	-20%	11	-8%	i
Cc1n[nH]c(C)c1S(=O)(=O)N(CC(=O)NCc1ccccc1Cl)c1ccc(C(C)C)cc1	?	5	-76%	·	?	32µM*
CCN(CC)c1ccc(/C=N/n2c(-c3ccccc3Br)n[nH]c2=S)cc1	?	-34	3%	-71*	-17%	i
CC(C)(C)n1nnnc1C(c1ccnc2ccccc12)N1CCN(C/C=C/c2ccccc2)CC1 (configuration not stated)	?	-10	-23%	2	-26%	?
COc1cc(=O)n2c(c1C(=O)N(C)Cc1nccs1)CCN(Cc1ccc(F)c(F)c1)CC2	·	·	·	·	·	i
CNc1cc[n+](C)c2ccccc12	1%	·	-3%	·	·	·
COc1cccc(-c2oc3c(c2C(=O)OCCN2CCCCC2)C(O)CCC3)c1 (configuration not stated)	·	-12	·	-55*	14%	i
CC(C)CNC(=S)NC1CC2CCCC(C1)N2Cc1cccs1 (configuration not stated)	2%	-29	-14%	-76*	?	i
CCN(CC)CCCNC(=O)CC1Sc2ccccc2NC1=O (configuration not stated)	0%	-1	4%	-51*	7%	i
CC(C)COc1ccc(C(=O)N2CCCCC2CCN2CCOCC2)cc1 (configuration not stated)	-19%	6	4%	·	·	·
CN(N=Nc1ccc([N+](=O)[O-])cc1)c1ccccc1	0%	-1	-11%	12	·	?
CN(CC(=O)NC1CCCc2ccccc21)C1CCCCC1 (configuration not stated)	7%	-12	4%	-51*	5%	?
CCOC(=O)c1ccc(N(C(=O)c2ccccc2)c2ccccc2)cc1	?	·	-32%	·	·	·
O=[N+]([O-])c1cccc(CN2CCCCCC2)c1	14%	-25	22%	-55*	1%	i
SMILES	TGFb SMAD3 inh	D3 ag	HepG2 viability	DRD3 antagonist	ATXN2 expr inh	S2 tox
COc1ccccc1N1CCN(CC(O)COCc2cccs2)CC1 (configuration not stated)	-2%	-3	-4%	-62*	0%	i
CCOC(=O)C1CCCN(c2c(C(=O)c3ccccc3)cnc3ccc(OC)cc23)C1 (configuration not stated)	-23%	-9	-24%	-26	-11%	i
COc1ccc(CNC(=O)c2ccc(CNS(=O)(=O)c3ccc(F)cc3)cc2)cc1	-3%	-25	11%	·	·	·
Oc1ccc(/C=C/c2nc(-c3ccccc3O)n(-c3ccccc3)n2)c(O)c1	11µM*	7	14µM*	·	·	·
C=CCn1cc(CN2CCC(C(=O)Nc3ccc(Oc4cccnc4)cc3)CC2)c(C)n1	-17%	2	1%	13	-4%	i
Cc1ccc2c(c1)nc(SCC(O)c1ccc(Br)cc1)n2C (configuration not stated)	0%	2	-25%	·	·	·
COc1cc([N+](=O)[O-])c2ncsc2c1	1%	-26	-3%	-9	-11%	i
CCCc1ncc(C(=O)O)s1	·	·	·	·	13%	i
COc1cc(NC(=O)CCN2CCN(c3ccccc3F)CC2)cc(OC)c1	-1%	21	-46%	0	-3%	i
CCCN1C(=O)c2ccc(C(=O)Nc3nccs3)cc2C1=O	3%	-5	-14%	-20	-1%	i
CCc1nc2c(OCc3ccccc3C)cccn2c1N(C)C(=O)C(C)C	-2%	-19	0%	-78*	-25%	i
O=C(CCn1c(=O)oc2ccccc21)N1CCN(c2ccccc2F)CC1	11%	31*	-17%	-9	6%	i
Cc1cccc(-c2nc(CN3CCCC(C(=O)NC4CCCCCC4)C3)c(C)o2)c1 (configuration not stated)	11µM*	1	-59%	-13	-17%	?
C=CC(=O)Nc1ccc(CN2C(=O)N(c3c(Cl)c(OC)cc(OC)c3Cl)Cc3cnc(NCCCCN(CC)CC)nc32)cc1	?	-36	-83%	-65*	?	11µM*
c1ccc(-c2cn(-c3ccccc3)c3ncnc(N4CCN(c5ccccc5)CC4)c23)cc1	0%	8	3%	·	·	·
CCN1CCN(c2cc(C)c3cc(NC(=O)/C=C/c4ccc(OCCC(C)C)cc4)ccc3n2)CC1	33%	-3	-5%	·	·	·
Cc1cccc(-c2noc(-c3ccccc3OCC(=O)Nc3ccccc3[N+](=O)[O-])n2)c1	-20%	-1	-20%	·	6%	i
Cc1ccc(C)c(CN2CCC(CNC(=O)Nc3ccc(F)c(Cl)c3)CC2)c1	?	-21	18µM*	-66*	?	i
